# Laboratory results reported in publication PMC5540273 (PLoS ONE, 2017).
# Assays:
# Conditions in all cases: concentration: 1 μM, replicates: in singlicate; n = 1
# AXL = tested on: AXL
# BIKE = tested on: T1, BIKE
# T1 construct: gene BMP2K
# BLK = tested on: BLK
# BMPR1A = tested on: BMPR1A
# BMPR1B = tested on: BMPR1B
# BMPR2 = tested on: BMPR2
# BMX = tested on: BMX
# BRAF = tested on: BRAF
# BRK = tested on: T2, BRK
# T2 construct: gene PTK6
# BRSK1 = tested on: BRSK1
# 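Note: KINOMEscan kinase panel screen.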
SMILES,%Inh (AXL),%Inh (BIKE),%Inh (BLK),%Inh (BMPR1A),%Inh (BMPR1B),%Inh (BMPR2),%Inh (BMX),%Inh (BRAF),%Inh (BRK),%Inh (BRSK1)
Nc1nccc2scc(-c3ccc4c(c3)CCN4C(=O)Cc3ccccc3)c12 [GSK2576924],36%,8%,1%,0%,0%,2%,19%,0%,43%,0%
C[C@@H]1CC[C@H](C(=O)NC2CCCCC2)CN1c1cc(-c2ccc3c(N)n[nH]c3c2)nc(N)n1 [GSK2291363],4%,78%,52%,0%,0%,0%,21%,5%,27%,0%
COc1cc(Nc2ccnc3ccc(C(F)(F)F)cc23)cc(OC)c1OC [GW577382],12%,0%,34%,0%,22%,22%,16%,8%,8%,0%
Nc1ncnc2c1ncn2-c1cccc2ccccc12 [SKF-97184],0%,0%,6%,0%,0%,35%,0%,0%,0%,0%
CCC(=O)c1c(-c2ccccc2)c2cc(Cl)ccc2c(=O)n1Cc1cc(S(C)(=O)=O)n(CC(F)F)n1,0%,0%,0%,0%,6%,1%,0%,13%,0%,0%
CN(C)c1cc(-c2ccc3c(N)n[nH]c3c2)nc(N)n1 [GSK2219329],0%,32%,2%,0%,0%,0%,13%,0%,0%,0%
Nc1n[nH]c2nnc(-c3ccccc3)c(-c3ccccc3)c12 [GW554060],0%,22%,35%,0%,41%,0%,22%,2%,8%,10%
Nc1n[nH]c2ncc(-c3ccccc3)cc12 [SB-517081],0%,17%,13%,2%,0%,34%,0%,0%,24%,0%
CCCC(=O)Nc1n[nH]c2ncc(-c3cccc4ccccc34)cc12 [SB-642057],18%,28%,0%,12%,5%,0%,0%,0%,0%,0%
COc1cc2nccc(Nc3cccc(Oc4ccccc4)c3)c2cc1OC.Cl [GW284543],0%,1%,69%,0%,0%,0%,0%,0%,60%,0%
CCS(=O)c1ccc(-c2coc3ccc(-c4nnc(C)o4)cc23)cc1 (centres unmarked),0%,0%,3%,0%,6%,15%,18%,0%,0%,0%
COc1cc2ncn(-c3cc(OCc4ccncc4Br)c(C(N)=O)s3)c2cc1OC [GW854278],30%,39%,11%,8%,6%,13%,10%,2%,6%,25%
COc1ccc(-n2cnc3c(N)ncnc32)cc1 [SKF-97236],22%,55%,16%,34%,0%,0%,0%,5%,0%,2%
Cc1cccc(-c2nc(Nc3ccc4c(cnn4C)c3)c3ccccc3n2)n1 [GW876731],25%,0%,0%,1%,0%,1%,7%,0%,0%,0%
O=C(Nc1ccc2c(c1)OCO2)NC1CCN(c2ccnc(NCc3ccc(F)cc3)n2)CC1 [GSK1379859],2%,7%,43%,0%,0%,0%,3%,0%,4%,0%
COc1ccc(-c2cc3c(C)nc(N)nc3n([C@H]3CC[C@H](OCCO)CC3)c2=O)cn1,0%,22%,2%,5%,1%,0%,0%,0%,0%,28%
COc1cccc(C2=C(Nc3cccc(C(=O)O)c3)C(=O)NC2=O)c1 [SB-390770],0%,15%,1%,12%,0%,10%,14%,0%,7%,0%
